High-throughput results (PubChem)
Epigenetic reg: derepresses silenced GFP reporter in murine cells; murine LDR cells, GFP reporter derepression, 30 h; Potency, µM (highest dose often 53.9 µM), without a hit: at the top dose GFP activation, hits mostly activators; hit rate 0.2% among 280,000; AID 1865; note: % of control where 0% means no effect; nearly all actives have a fitted effect of over 60% in size
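In this reporter-derepression format, murine cells bearing a silenced integrated CMV-GFP locus incubate with test compound (30 h, 37 C), then are washed and imaged; fluorescent objects of 20–120 um count as induced cells.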
HTT cytoprotect: cytoprotection in Huntington HTT-Q103 PC12 cell model; PC12 HTT-Q103 induced, cytoprotection, ATP luminescence, 40 h; Potency, µM (doses to about 56.4 µM), for inactives: cytoprotection (ATP increase), most hits filed as activators; hit rate 0.14% among 230,000; note: % of control where 0% means no effect; nearly all actives have a fitted effect of over 45% in size
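Stable PC12 Q103-GFP cells in serum-supplemented, phenol red-free DMEM; induction by tebufenozide at 100 nM final; compound dose series; cell viability quantified luminescently from ATP.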
LMNA splice mod: LMNA splicing modulation; HeLa LMNA splicing GFP/RFP minigene ratio, 48 h; Potency, µM (series often up to 46.1 µM), inactives show at the top dose ratio change, negative = inhibition, hits mostly inhibitors; hit rate 0.01% among 200,000; AID 1487; active = well fitted inhibition curve with a large enough effect in the signal ratio, with a control signal flat, not every such curve was filed as active; inconclusive = small, poorly fitted or top-dose-only effect, or effect the other way, or a change in a side signal; the % refers to the signal ratio; note: % is set by controls: 0 for no effect and ±100 for the full control effect
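Read-out is the ratio of GFP to DsRed2 object intensity, acquired by 488 nm laser-scanning cytometry on HeLa lamin A-EGFP minigene reporter cells. Compound incubation 48 hrs at 37 °C in Opti-MEM with 2% FBS; DMSO 0.5% final.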
NPSR antag: blocks cAMP signaling of the human neuropeptide S receptor. hit rate 1% among 220,000. CHO-NPSR cells, cAMP TR-FRET, antagonist mode. Q6W5P4. Potency, µM (titrated, usually from 38.3 µM), without a hit: at the highest dose activity change, negative = inhibition, hits mostly inhibitors; note: % is set by controls: 0 for no effect and ±100 for the full control effect; nearly all actives have a fitted effect of over 50% in size
Target sequence (Q6W5P4 whole entry, looked up): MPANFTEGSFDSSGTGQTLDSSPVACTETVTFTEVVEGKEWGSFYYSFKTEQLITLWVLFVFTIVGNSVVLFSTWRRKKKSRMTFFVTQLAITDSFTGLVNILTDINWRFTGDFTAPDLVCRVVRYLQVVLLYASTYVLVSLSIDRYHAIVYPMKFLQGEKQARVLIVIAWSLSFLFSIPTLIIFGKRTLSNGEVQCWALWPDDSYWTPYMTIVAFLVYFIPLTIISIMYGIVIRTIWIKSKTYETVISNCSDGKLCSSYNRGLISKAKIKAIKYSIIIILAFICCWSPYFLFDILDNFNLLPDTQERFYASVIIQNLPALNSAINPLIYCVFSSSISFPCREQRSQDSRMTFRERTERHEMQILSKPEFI
HTT aggregate: reduces HttQ103-GFP aggregates in PC12 cells. PC12 HttQ103-GFP aggregates, Acumen cytometry, 40 h. Potency, µM (highest dose often 46.1 µM), inactives show top-dose activity change, negative = inhibition, usual class: inhibitors. hit rate 1.1% among 220,000; note: % is set by controls: 0 for no effect and ±100 for the full control effect; nearly all actives have a fitted effect of over 60% in size
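Quantitative HTS on tebufenozide-induced (100 nM) PC12 cells stably expressing polyQ103 Huntingtin exon 1–GFP. Reduction of bright GFP aggregates, detected by laser scanning cytometry after lysis, identified actives across the titration.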
The depositor's hits bear a star; ? = inconclusive; nt = not tested or not shown; [ ] = dose if it differs, or a comment. This is a sample that favours compounds with a hit; in the whole collection about 1.5% have one here. Unless noted, calls come from the whole dose curve; as a rule, active = well fitted curve in the direction sought with a large enough effect; inconclusive = small, poorly fitted or top-dose-only effect, or another doubt; inactive = no such curve, though single readings can be large; an effect the other way counts as inactive or inconclusive. Potency is the fitted concentration of half-maximal effect.

SMILES	Epigenetic reg	HTT cytoprotect	LMNA splice mod	NPSR antag	HTT aggregate
Cc1ccccc1C(=O)N/N=C/c1ccc([N+](=O)[O-])s1	-1%	-58%	?	9%[46.1 µM]	25µM*
Cc1ccc(-n2c(O)c(C=Nc3ccccc3-c3n[nH]c(=S)[nH]c3=O)c3ccccc3c2=O)cc1C	10%	nt	nt	1.3µM*	5%
CCn1c(=O)cc(SCC(=O)NCC2CCCO2)c2ccccc21 (configuration not stated)	-3%	12%[10 µM]	-12%	-23%[46.1 µM]	6%
CCOC(=O)c1sc2nc3c(SCCC#N)cc(C(=O)c4cc(F)ccc4O)cn3c(=O)c2c1C	-1%	16%[10 µM]	3%	-15%	20%
O=C(c1ccc(S(=O)(=O)Cc2cc(F)ccc2F)c([N+](=O)[O-])c1)N1CCCCC1	0%	-7%[10 µM]	?	13%	13µM*
CC[n+]1c(/C=C/Nc2ccccc2)sc2ccccc21	-1%	-48%	?	0%[46.1 µM]	11µM*
COc1ccccc1CNC(=O)c1cc2c(=O)n(Cc3cccs3)ccc2nc1C	0%	nt	?	nt	nt
O=c1c2c3nc4ccccc4nc3n(/N=C/c3cccs3)c2ncn1-c1ccccc1	1%	-8%[0.074 µM]	-10%	?	1.8µM*
Cc1ccc2nc(NC(=O)C3CCN(S(=O)(=O)c4cccs4)CC3)sc2c1	0%	3.5µM*	-1%	-16%[46.1 µM]	-24%
Cc1ccc2[nH]c(=O)c(C(c3nnnn3C3CCCC3)N3CCCc4ccccc43)cc2c1 (configuration not stated)	0%	9%[10 µM]	-14%	4%[46.1 µM]	35µM*
CCCNC(=O)Nc1ccc(F)c(Cl)c1	1%	-20%	nt	12%	-9%
Cc1ccc(-n2nnnc2SCn2nnc3ccccc3c2=O)c(C)c1	0%	-69%	?	?	8.9µM*
CSc1ncnc2nc[nH]c12	nt	-21%	nt	nt	nt
Oc1ccc(Nc2nc(NCC3CCCO3)c3ccccc3n2)cc1 (configuration not stated)	0%	-17%[10 µM]	?	?	1%
CCS(=O)(=O)c1ccc(Sc2nncn2C)c([N+](=O)[O-])c1	0%	-165%	-4%[9.22 µM]	3%	11µM*
Cc1ccc(Cn2c(CNS(=O)(=O)c3cccc([N+](=O)[O-])c3)nc3cccnc32)cc1	1%	nt	11%[46 µM]	nt	nt
COc1c(N2CCN(C(=S)Nc3ccc(F)cc3)C(C)C2)c(F)cc2c(=O)c(C(=O)O)cn(C3CC3)c12 (configuration not stated)	-1%	-15%	4%	-15%[46.1 µM]	-6%
CCCCCCCCn1ccc(=N)cc1	10%	-64%[10 µM]	nt	-20%	-45%[9.22 µM]
COc1cccc(/C=N/Nc2ncnc3scc(-c4ccccc4)c23)c1O	-8%	nt	?	-31%	8.9µM*
CC(=O)Nc1ccc(NC(=O)COC(=O)c2c3c(nc4ccccc24)CCN(Cc2ccccc2)C3)cc1	-1%	6%[10 µM]	?	?	4µM*
CC(C)c1cc(C(N)=O)c(NC(=O)c2cccc(COc3ccc(Cl)cc3)c2)s1	0%	-37%	-13%	10µM*	-24%
Brc1ccc(N/N=C(/N=Nc2nn[nH]n2)c2ccccc2)cc1	-4%	-131%	?	-60%	7.1µM*
CCC(Sc1nc2n[nH]c(C)c2c(=N)n1-c1ccc(Br)cc1)C(=O)N(CC)CC (configuration not stated)	3%	nt	?	nt	nt
CCN(c1ccccc1)S(=O)(=O)c1ccc(Cl)c(NC(=O)CSc2ncn[nH]2)c1	-1%	3%[10 µM]	-13%	8%	-7%
CCCN(CCC)CC(O)Cn1cc(/C=C/C(=O)c2ccc(Br)cc2)c2ccccc21 (configuration not stated)	16µM*	nt	nt	nt	nt
SMILES	Epigenetic reg	HTT cytoprotect	LMNA splice mod	NPSR antag	HTT aggregate
CC(=O)N[C@@H](CC(=O)O)C(=O)O	0%[16.9 µM]	?	-3%	nt	nt
Cc1ccc(C)c(N(CC(=O)NC2CCCC2)C(=O)c2cc3cc4cccc(C)c4nc3s2)c1	-1%	35%	5%	-3%[46.1 µM]	-11%
CC(C)(C)CC(C)(C)c1ccc(OCCO)cc1	nt	8%	?	nt	2%
COc1cccc(NCc2nnc3n2CCCCC3)c1	0%	nt	9%[46 µM]	nt	nt
CCOC(=O)Cc1c[nH]c2ccccc12	0%	-15%	5%	-8%[46.1 µM]	-13%
COc1ccccc1NC(=O)CSc1c2c(nc3ccccc13)CCC2	0%	-5%[10 µM]	?	23%	35µM*
Cc1nn(-c2ccccc2)c(Cl)c1CN(C(=O)CCl)c1cccc2ccccc12	2%	26%[1.9 µM]	?	?	13µM*
COCCn1c(=O)c(CCc2ccccc2)nc2cnc(OC)nc21	nt	-61%	nt	nt	nt
CN1CCN(CCCNC(=O)c2cc3c(-c4ccc(Cl)cc4)nn(C)c3s2)CC1	1%	-77%	?	10µM*	?
